This is part of a sample that, as a whole, favours compounds with a hit. Of some 79,000 tested, about 15% had one in any assay. A number with no mark means an inactive call. Calls of active or inactive are those of the source. Rule as the data show it: active = growth inhibition above about 70%; inactive = the rest.
Test: NCI Yeast Anticancer Drug Screen. Data for the wt2 strain (AID 169);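 also: 0% = growth of vehicle-treated yeast cultures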
Settings: S. cerevisiae wt2 strain growth inhibition, hits give high values
Method: Growth inhibition of yeast strains with defined genetic alterations is measured as a screen for potential anti-cancer activity. Selected strains with alterations in DNA damage repair or cell cycle control were exposed to compounds and growth inhibition was measured relative to vehicle treated controls. The strain used in this assay is wt2

| SMILES | growth inhibition (at 1.2 µM) [%] | growth inhibition (at 3.7 µM) | growth inhibition (at 11.0 µM) | growth inhibition (at 33.0 µM) | growth inhibition (at 100.0 µM) |
| --- | --- | --- | --- | --- | --- |
| O=C1C(=O)N(c2ccccc2)[C@@]2(c3ccccc3)C(=Nc3ccccc3)OC(c3ccccc3)=C12 | -3 | -5% | 72% (active) | 93% (active) | 96% (active) |
| Nc1ccc(N=Nc2ccc(-c3ccc(O)cc3)cc2)c2ccc(S(=O)(=O)O)cc12 | -1 | 2% | 5% | 16% | 21% |
| CN(C)CCCn1c2c3ccccc3ccc2c2oc(=O)c3ccccc3c21 | -22 | -9% | 50% | 93% (active) | 97% (active) |
| O=C(Cc1ccccc1)NN1C(=O)C(Cl)C1c1cc(Br)cc(Br)c1O (stereo not given) | -5 | 10% | 88% (active) | 94% (active) | 90% (active) |
| COC(=O)C(Cl)(Cl)N=Nc1c(Cl)cc(Cl)c(C)c1Cl | -3 | 89% (active) | 99% (active) | 99% (active) | 99% (active) |
| Nc1ccc2cc(Br)ccc2c1Br | -1 | -8% | -5% | -6% | 28% |
| CCC(C)(C)c1ccc(Oc2ccccc2)c(N)c1 | -17 | 0% | 97% (active) | 99% (active) | 99% (active) |
| Fc1ccc(Nc2ccc3ccccc3c2)cc1 | -1 | 8% | -1% | 44% | 91% (active) |

Source: PubChem BioAssay (NCI)
